Activity calls are given as the source filed them. Rule for the calls: active = hit-call score of the fitted dose curve at least 0.9, where 1 is the maximum; inactive = score below 0.9.
Experiment: ATG_TA_CIS: Attagene CIS-FACTORIAL HepG2 Assay for human TA Basal Promoter (AID 2282964)
Conditions: HepG2 Attagene CIS-factorial TA basal promoter reporter; actives raise or lower the signal
Procedure: ATG_CIS is a cell-based, multiplexed-readout assay that uses HepG2, a human liver cell line, with measurements taken at 24 hours after chemical dosing in a 24-well plate.ATG_TA_CIS is one of 52 assay component(s) measured or calculated from the ATG_CIS assay. It is designed to make measurements of mRNA induction, a form of inducible reporter, as detected with fluorescence intensity signals by Reverse transcription polymerase chain reaction (RT-PCR) and Capillary electrophoresis technology.Data from the assay component ATG_TA_CIS was analyzed into 1 assay endpoint. This assay endpoint, ATG_TA_CIS, was analyzed with bidirectional fitting relative to DMSO as the negative control and baseline of activity. Using a type of inducible reporter, measures of mRNA for gain or loss-of-signal activity can be used to understand the background control at the transcription factor-level as they relate to the gene . Furthermore, this assay endpoint can be referred to as a secondary readout, because this assay has produced multiple assay endpoints where this one serves a background control function. To generalize the intended target to other relatable targets, this assay endpoint is annotated to the background measurement intended target family, where the subfamily is internal marker.
Human liver HepG2 cells are transiently transfected with multiple reporter transcription units (MRTUs) in 6-well plates using FuGene 6 reagent (Roche; 3 ml FuGene/1 mg DNA). The MRTU constructs are regulated by a cis-regulating element (promoter). […] A major difference between the CIS and TRANS system is that in CIS activities of endogenous TFs are measured, whereas the TRANS assay evaluates changes in activities of exogenous, chimeric NR-Gal4 proteins. […] At the end of 24 hour incubation, total RNA was isolated using TriZol reagent (Invitrogen). The isolated RNA is then reverse-transcribed using oligo(dT) primer and Mo-MLV reverse transcriptase (Invitrogen) with DNAse I (Ambion) treatment for 30 min. The one-tenth of the produced cDNA was amplified by PCR using Taq DNA polymerase (Invitrogen) and two reporter sequence-specific primers. The PCR products were fluorescently labeled by primer extension with 6-arboxyfluorescein (6-FAM) 5'-labeled reporter sequence-specific primer (2 min at 95 C, 20 s at 68 C and 10 min at 72 C) and these products were digested with 5U of HpaI (New England Biolabs) for 2h at 37 C. The fragments were purified using Qiaquick PCR columns (Qiagen), analyzed on an ABI 3130xL genetic analyzer (Applied Biosystems) with peak positions identified by using a set of X-rhodamine (ROX)-labeled MapMarker1000 molecular weight standards (BioVentures). The raw capillary electrophoresis data was processed using Attagraph software (Attagene).

| Compound | outcome |
| --- | --- |
| COc1ccccc1C=O | inactive |
| Cc1ccc(O)c(-n2nc3ccccc3n2)c1 | inactive |
| OCC(F)(F)C(F)(F)C(F)(F)C(F)(F)C(F)(F)C(F)(F)C(F)(F)C(F)(F)CO | inactive |
| N#CCCOCCC#N | inactive |
| CC(C)(C)c1cc(CCC(=O)OCC(COC(=O)CCc2cc(C(C)(C)C)c(O)c(C(C)(C)C)c2)(COC(=O)CCc2cc(C(C)(C)C)c(O)c(C(C)(C)C)c2)COC(=O)CCc2cc(C(C)(C)C)c(O)c(C(C)(C)C)c2)cc(C(C)(C)C)c1O | inactive |
| CCOC(OCC)OCC | inactive |
| CO[Si](CCCOCC1CO1)(OC)OC (stereo not given) | inactive |
| O=C(O)CCC(F)(F)C(F)(F)C(F)(F)C(F)(F)C(F)(F)C(F)(F)C(F)(F)F | inactive |
| CSc1ccc(Cl)cc1 | inactive |
| CCOC(=O)CC(=O)C(F)(F)C(F)(F)F | inactive |
| OCC(F)(F)C(F)(F)C(F)(F)CO | inactive |
| O=S(=O)(OCC(F)(F)F)C(F)(F)C(F)(F)C(F)(F)C(F)(F)F | inactive |
| C=CCOC(=O)CC(C)C | inactive |
| CCOC(C=C(C)CCC=C(C)C)OCC | inactive |
| c1ccc(C[P+](c2ccccc2)(c2ccccc2)c2ccccc2)cc1 | inactive |
| CC(C)OC(=O)COc1ccc(Cl)cc1Cl | inactive |
| O=C(O)C(F)(F)C(F)(F)C(F)(F)C(=O)O | inactive |
| C=CC(=O)OCC(F)(F)C(F)(F)C(F)(F)C(F)(F)C(F)(F)C(F)(F)C(F)(F)C(F)F | inactive |
| Cc1ccc(O)cn1 | inactive |
| CCOCN(C(=O)CS(=O)(=O)O)c1c(C)cccc1CC | inactive |

| Compound | outcome |
| --- | --- |
| C=CC(=O)OCCC(F)(F)C(F)(F)C(F)(F)C(F)(F)F | inactive |
| C#CC(O)CCC (stereo not given) | inactive |
| NCC(F)(F)C(F)(F)C(F)(F)C(F)(F)C(F)(F)C(F)(F)C(F)(F)C(F)(F)F | inactive |
| CSc1ccc(O)cc1C | inactive |
| COCCOCCC[Si](C)(O[Si](C)(C)C)O[Si](C)(C)C | inactive |
| CCOC(=O)CCC(C)=O | inactive |
| Cc1cc(C)c(O)c(C(C)(C)C)c1 | inactive |
| CCN(CCO)S(=O)(=O)C(F)(F)C(F)(F)C(F)(F)C(F)(F)C(F)(F)C(F)(F)C(F)(F)C(F)(F)F | inactive |
| O=C(O)C(F)(F)C(F)(F)C(F)(F)OC(F)(C(F)(F)F)C(F)(F)F | inactive |
| CCN(CC)c1ccc2c(c1)Oc1cc(N(CC)CC)ccc1C21OC(=O)c2ccccc21 | inactive |
| CC(=O)C=O | inactive |
| OCCCCC(F)(F)C(F)(F)C(F)(F)C(F)(F)F | inactive |
| O=C1OC(=O)c2ccc3c4c(ccc1c24)C(=O)OC3=O | inactive |
| O=C1c2c(O)ccc(Nc3ccc(CCO)cc3)c2C(=O)c2c([N+](=O)[O-])ccc(O)c21 | inactive |
| CCCCOC(=O)[C@H](C)O | inactive |
| CCCCCCCCCCCCCCCCC | inactive |
| CC(C)=CCCC(C)O (stereo not given) | inactive |
| C[Si](C)O[Si](C)C | inactive |
| CN(C)C(C)(C)CO | inactive |
| O=c1cccc[nH]1 | inactive |

Reference: PubChem BioAssay (EPA / NIEHS)
